Test results reported in PubChem BioAssay AID2642 (Johns Hopkins Ion Channel Center, 2010).
Hit rate of the full screen: of about 310,000 compounds, about 3,900 (1.3%) were called active.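 How the source made its calls: active means compounds whose thallium flux B-score, printed positive for inhibition, exceeds three library SD while starting fluorescence stays within three; inactive means the rest.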 What follows is part of a selection rich in actives, with near analogues and random picks from the rest.

Molecular target: Potassium voltage-gated channel subfamily KQT member 1 (Homo sapiens) (UniProt P51787)
Sequence (P51787 whole entry, looked up): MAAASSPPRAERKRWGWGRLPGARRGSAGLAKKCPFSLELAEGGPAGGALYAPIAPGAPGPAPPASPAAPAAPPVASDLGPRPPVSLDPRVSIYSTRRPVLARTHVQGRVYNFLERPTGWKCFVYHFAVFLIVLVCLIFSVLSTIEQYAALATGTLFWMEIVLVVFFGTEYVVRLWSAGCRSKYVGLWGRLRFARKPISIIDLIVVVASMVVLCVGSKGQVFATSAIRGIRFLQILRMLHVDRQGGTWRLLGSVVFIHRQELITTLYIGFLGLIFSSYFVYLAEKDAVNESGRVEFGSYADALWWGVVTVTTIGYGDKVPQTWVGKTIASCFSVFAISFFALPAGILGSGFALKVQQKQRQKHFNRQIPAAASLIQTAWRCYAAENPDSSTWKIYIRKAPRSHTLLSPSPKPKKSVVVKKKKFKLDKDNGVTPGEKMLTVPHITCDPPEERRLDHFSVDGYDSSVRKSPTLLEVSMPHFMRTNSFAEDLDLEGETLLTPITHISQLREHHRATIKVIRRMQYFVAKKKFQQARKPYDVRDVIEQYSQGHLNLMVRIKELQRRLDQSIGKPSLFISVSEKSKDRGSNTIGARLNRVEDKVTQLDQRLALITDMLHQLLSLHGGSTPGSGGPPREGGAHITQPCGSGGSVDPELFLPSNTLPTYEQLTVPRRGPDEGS
Test: KCNQ1 potassium current blockers – cell-based, thallium flux, high-throughput, primary screen (AID 2642);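 further: channel opened by potassium depolarization with thallium stimulus after 20 min compound exposure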
Conditions: CHO-K1 KCNQ1, FluxOR thallium flux fluorescence, at 10 µM; active compounds read high

Row | SMILES | B-score
1 | COc1cc(NC(=S)NCc2ccco2)c(OC)cc1Cl | inactive
2 | O=C(c1ccccc1)N1N=C(c2ccccc2O)CC1c1ccc(Br)cc1 (centres undefined) | inactive
3 | O=C(Nc1cccc(Cl)c1)c1cc(S(=O)(=O)N2CCCCC2)c[nH]1 | inactive
4 | CCOc1ccc(CCNC(=O)COC(=O)CCS(=O)(=O)c2ccc(C)cc2)cc1OCC | inactive
5 | N#CC1=C(SCc2ccccc2)NC(=O)C(C#N)C12CCCC2 (centres undefined) | inactive
6 | COC(=O)c1ccccc1NC(=S)NC(=O)c1ccccc1F | inactive
7 | N#Cc1ccc(CSc2ncccn2)cc1 | inactive
8 | CN1CCN(C2=NCCO2)CC1 | inactive
9 | O=[N+]([O-])c1cc(Br)c(O)c(/C=N/Nc2nc3ccccc3s2)c1 | 12 (active)
10 | O=C(Nc1nnc(S(=O)(=O)N2CCOCC2)s1)c1cccc(Br)c1 | inactive
11 | Cn1nccc1C(=O)NC1CCCc2c1cnn2-c1ccccc1F (centres undefined) | 6 (active)
12 | CCC(C)(C(=O)NC1CCCCC1)N(C)C(=O)c1ccc2c(c1)OCO2 (centres undefined) | inactive
13 | CC(=O)NNC1=Nc2ccccc2N(C)C(C)C1 (centres undefined) | inactive
14 | CC1CC(=S)Nc2ccccc2N1Cc1ccccc1 (centres undefined) | inactive
15 | Cc1noc(C)c1CSCC(=O)Nc1nc2ccc(Oc3ccccc3)cc2s1 | 8 (active)
16 | Cc1ccc(-c2noc(CC(c3ccccc3)c3ccccc3)n2)cc1 | 7 (active)
17 | O=C(CS(=O)(=O)c1cn(Cc2ccc(Cl)cc2)c2ccccc12)N1CCOCC1 | inactive
18 | C/C(=N\NC(=O)Cc1ccccc1[N+](=O)[O-])c1cccnc1 | inactive
19 | COc1cccc(NC(=O)CCNS(=O)(=O)c2ccc3c(c2)oc(=O)n3C)c1 | inactive
20 | COC(=O)c1ccc(/C=C2/C(=O)Oc3ccccc32)cc1 | inactive
21 | O=[N+]([O-])c1ccc(O)c(/C=N/Nc2ccccc2[N+](=O)[O-])c1 | 9 (active)
22 | Cc1ccc(N(CC(=O)Nc2cccc(N(C)S(C)(=O)=O)c2)S(C)(=O)=O)cc1 | inactive
23 | Oc1ccc2ccc3cccc[n+]3c2c1 | 30 (active)
24 | COc1ccc(C)cc1NC(=O)CCC(=O)Nc1nnc(C(F)(F)F)s1 | inactive
25 | CC(C)N(C(=O)Cn1cc(S(=O)(=O)CC(=O)N2CCOCC2)c2ccccc21)C(C)C | inactive
26 | COc1ccc(Cl)cc1NC(=O)NC(C)C(C)(C)C (centres undefined) | inactive
27 | COC(=O)c1sc(N2CCN(Cc3ccccc3)CC2)nc1N | inactive
28 | CCOc1ccc(C(CCc2ccccc2)NC(=O)c2ccc(OC)c(OC)c2)cc1OCC (centres undefined) | inactive
29 | Cc1nn(-c2ncc(C(F)(F)F)cc2Cl)c(=O)n1-c1ccccc1 | inactive
